Sampled rows, rich in hits. Any-hit rate of the full collection: about 0.5%.
AddAB inh: less growth of phage-infected E. coli with AddAB; E. coli expressing H. pylori AddAB, absorbance growth; inhibition, % at 11.9 µM; 0.29% of 330,000 active; AID 435030; in the data active = inhibition above about 12%;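 note: 0% = vehicle wells of infected cells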
E coli growth-1: blocks Escherichia coli growth | OD600, 23 h; hits give low values | OD600 absorbance (test concentration not listed) | 0.21% of 330,000 active;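 active = OD600 absorbance below the run mean of sample wells minus 3.6 SD, in any replicate, cut at about 0.56 in these data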
E coli growth-2: reduces bacterial viability in AddAB counter-screen | E. coli V3065 growth, OD600 absorbance, 18 h | inhibition, % at 11.9 µM | 0.27% of 330,000 active | AID 449728;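 active = inhibition above the campaign's mean inhibition across all tested compounds plus 3 SD, cut at about 9.9% in these data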;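 note: uninfected addAB+ strain grown without phage in ampicillin broth; 0% = DMSO wells and 100% = ciprofloxacin 0.95 µg/ml wells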
phage Ecoli inh: E. coli growth loss with phage present | growth absorbance | inhibition, % at 11.9 µM | 0.26% of 360,000 active | AID 651602; in the data active = inhibition above about 11%
Tat transport: E. coli Tat transport inhibition; E. coli MC4100 TorA-mCherry Tat export, fluorescence; inhibition, % at 10 µM; 0.036% of 340,000 active; AID 488895;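 active = mean replicate inhibition at least 50% and at least half of replicates individually reaching 50%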;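 note: exported cargo escapes ClpAP degradation while cytoplasmic cargo is degraded and loses fluorescence; 0% = median of neutral control wells and 100% = median of NaSCN control wells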
Starred values were filed as active, the others as inactive; nt = no result given.

SMILES | AddAB inh | E coli growth-1 | E coli growth-2 | phage Ecoli inh | Tat transport
CCCn1c(=O)c(C(=O)NCCc2ccc(OC)c(OC)c2)c(O)c2ccccc21 | nt | 0.67 | nt | 3 | 5
CC(C)(C)OC(=O)C(Cc1ccccc1)NC(=O)c1nc[nH]c1C(=O)N1CCc2ccccc2C1 (stereo unspecified) | nt | 0.68 | nt | nt | nt
Cc1ccc(/C=N/NS(=O)(=O)c2ccc([N+](=O)[O-])cc2)o1 | 3 | nt | -2 | 3 | 3
COc1ccc(CC(N)C(=O)NC2C(CO)OC(n3cnc4c(N(C)C)ncnc43)C2O)cc1 (stereo unspecified) | nt | 0.3* | nt | nt | nt
COc1ccc(C(=O)NC(=S)NNC(=O)c2cnccn2)cc1 | -3 | 0.43* | -5 | -2 | 4
S=C(NCc1ccc(Cl)cc1)Nc1ccccc1 | 0 | 0.67 | 0 | 5 | -10
COc1ccc(C2=CC(=O)C[C@H](c3ccc(Cl)cc3)C2)cc1 | 2 | nt | -1 | 2 | 12
CCCSc1ccc(C2N[C@@](C)(C(=O)OC)C3C(=O)N(C)C(=O)C23)cc1OC (stereo partly specified) | nt | 0.71 | nt | nt | nt
COc1cccc(/C=N/Nc2nccnc2Cl)c1O | nt | nt | nt | 1 | 2
CC(CCc1ccco1)=NNC(=O)CCC(=O)Nc1cccc(Cl)c1 | nt | 0.7 | nt | nt | nt
CCN(CC)c1ccc(/C=C/c2ccc3ccc(OC)cc3[n+]2CC)cc1 | 12 | 0.5* | 12* | 7 | -445
CCn1cc(C(=O)O)c(=O)c2cnc(N3CCNCC3)nc21 | 102* | nt | 103* | nt | nt
O=C(Nc1cccnc1)c1ccco1 | 1 | 0.65 | 0 | 0 | -8
Cc1ccccc1CN1C(C(C)C)COCCS1(=O)=O (stereo unspecified) | nt | 0.68 | nt | nt | nt
CCc1ccc(Nc2n[n+](-c3ccccc3)c(-c3c(Cl)cccc3Cl)s2)cc1 | 8 | 0.47* | 8 | 4 | 13
Fc1ccc2[nH]c3c(NCc4ccccc4)ncnc3c2c1 | 5 | 0.45* | 7 | 9 | -2
O=C(c1ccc(O)c(Br)c1)c1cc(Br)ccc1O | nt | 0.39* | nt | 11 | -6
Cc1ccc(C)c(C=NNC(=S)NC(C)C)c1 | nt | 0.75 | nt | nt | nt
Cc1nc(N)c(Cc2ccc(Cl)cc2Cl)c(N)n1 | 5 | 0.48* | 3 | 5 | -10
Cc1cccnc1Nc1nc(-c2ccccn2)cs1 | 3 | 0.5* | 2 | 3 | -3
Cc1sc2ncnc(N/N=C/c3cccc(O)c3)c2c1C | 1 | nt | 1 | 2 | 2
CCN1/C(=C/c2ccc3cccc(C)c3[n+]2CC)Sc2ccccc21 | 9 | 0.46* | 5 | 6 | 1
CC(=NNC(=O)CNC(=O)c1cccc(F)c1)c1ccc2c(c1)CCCC2 | nt | 0.66 | nt | nt | nt
CCC(C)(C(=O)NC1CCCCC1)N(Cc1cccs1)C(=O)c1ccccn1 (stereo unspecified) | -1 | 0.72 | 0 | 1 | -4
COc1ccc(S(=O)(=O)NN=Cc2ccc([N+](=O)[O-])o2)c(OC)c1 | nt | 0.51* | nt | nt | nt
SMILES | AddAB inh | E coli growth-1 | E coli growth-2 | phage Ecoli inh | Tat transport
O=C(NCc1nc2ccccc2[nH]1)c1cccc(S(=O)(=O)N2CCCC2)c1 | 10 | 0.66 | 10* | 8 | -10
CCN1/C(=C\c2ccc3cc(C)ccc3[n+]2CC)Sc2cc(C)c(C)cc21 | nt | 0.21* | nt | 8 | 2
NC(C(=O)NC1C(=O)N2C(C(=O)O)=C(Cl)CSC12)c1ccccc1 (stereo unspecified) | nt | 0.06* | nt | nt | nt
Clc1ccc(OCCCNCc2ccccc2)c2ccccc12 | 1 | 0.4* | 1 | 4 | -9
O=C(CSc1ncccn1)Nc1ccc2c(c1)OCO2 | 1 | 0.71 | -1 | 1 | 6
O=C(COc1ccc([N+](=O)[O-])cc1)Nc1cc(S(=O)(=O)N2CCCCC2)ccc1N1CCCCC1 | 0 | 0.72 | -1 | 4 | 64*
O=S1(=O)N=C(NN=C/C=C/c2ccccc2)c2ccccc21 | nt | 0.65 | nt | nt | nt
CC(C)C(CN1CCCC1CN1C(N)=NCC1Cc1ccccc1)N1CC(Cc2ccccc2)N(CCc2ccc(Cl)c(Cl)c2)C1=N (stereo unspecified) | nt | 0.046* | nt | nt | nt
CN1C(=O)C(N=Nc2ccc([N+](=O)[O-])cc2)SC1=S (stereo unspecified) | nt | 0.45* | nt | -3 | 6
CCOc1ccccc1N1CCN(Cc2cccc(OC)c2O)CC1 | 3 | 0.66 | 3 | 1 | -16
Cc1nccn1CCc1n[nH]c(=S)n1Cc1ccccc1 | 2 | 0.63 | 1 | 2 | 4
CCOC(=O)c1c(-c2ccc(-c3ccccc3)cc2)csc1NC(=O)CNCCN(C)C | -6 | 0.41* | -3 | -3 | 13
COc1ccc(-n2c(Cc3cccn3C)nnc2SCC(=O)Nc2ccc(C(C)=O)cc2)cc1 | 0 | 0.73 | -1 | 0 | 56*
CC(=NNC(=S)Nc1ccc(C)cc1)c1ccccn1 | nt | nt | nt | 13* | 8
Cc1sc(NN=Cc2cccnc2)nc1-c1ccc(Cl)cc1 | nt | 0.79 | nt | nt | nt
CCSc1nnc(NC(=O)c2ccccn2)s1 | 9 | 0.67 | 11* | 0 | 19
O=C(c1cnn(-c2ccccc2)c1)c1cc(Br)ccc1O | 4 | 0.71 | 0 | 3 | -5
COC1C=CO[C@@]2(C)Oc3c(C)c(O)c4c(O)c(c(C=NN5CCN(C)CC5)c(O)c4c3C2=O)NC(=O)C(C)=CC=CC(C)C(O)C(C)C(O)C(C)C(OC(C)=O)C1C (stereo partly specified) | nt | 0.074* | nt | nt | nt
CC12CCC(CC1=N/N=C1/NC(=O)/C(=C\c3ccc(Cl)cc3)S1)C2(C)C (stereo unspecified) | nt | 0.76 | nt | nt | nt
Cc1ccc2c(c1)S/C(=C\c1cccc[n+]1C)N2CCO | -3 | 0.65 | -3 | 3 | 7
CCC(C)C1CNCCN1CCc1cc(C(F)(F)F)cc(C(F)(F)F)c1 (stereo unspecified) | nt | 0.63 | nt | nt | nt
S=C(Nc1ccc(Cl)c(Cl)c1)NC1CCN(Cc2ccccc2)CC1 | 11 | 0.58 | 11* | 8 | -6
O=C(NN=Cc1cccnc1)c1cccc(S(=O)(=O)N2CCCC2)c1 | nt | 0.66 | nt | nt | nt
CC(Sc1nnc(-c2cccs2)n1-c1ccccc1)C(=O)NCc1ccco1 (stereo unspecified) | 1 | 0.71 | -3 | 0 | -1
Cc1ccc2c(c1)sc(-c1ccc(N(C)C)cc1)[n+]2C | 2 | 0.32* | -1 | 5 | 35
SMILES | AddAB inh | E coli growth-1 | E coli growth-2 | phage Ecoli inh | Tat transport
O=S1(=O)CCC(NC(=S)SCCOc2ccccc2)C1 (stereo unspecified) | -1 | 0.49* | 1 | 4 | -32
N=c1n(Cc2ccccc2)c2ccccc2n1CC(O)COc1ccc(Cl)cc1Cl (stereo unspecified) | nt | 0.5* | nt | 5 | 3
CN(C)C(N)=NCCCC(N)C(=O)O (stereo unspecified) | nt | 0.72 | nt | nt | nt
Cc1ccn2c(Nc3ccc4c(c3)OCO4)c(-c3ccccn3)nc2c1 | 6 | 0.43* | 3 | 2 | -12
COc1ccc(S(=O)(=O)Nc2ccc3c(c2)C(=O)N(C(C)CO)CC(C)C(CN(C)C(=O)NC2CCCCC2)O3)cc1 (stereo unspecified) | nt | 0.68 | nt | nt | nt
COc1ccc2c(c1)[n+](=O)c(C(C)=O)c(C)n2[O-] | 1 | 0.69 | 0 | 1 | 3
